Vif inh – HIV Vif self-association inhibitors, primary screen, imaging, HEK293T, single point; HEK293T cells, Vif self-association by quenched fluorescence, 24 h; inhibition, % at 7.49 µM; actives 0.35% (n = 340,000); AID 602346, 2012; in the data active = inhibition above about 50%, passing the limit was not always enough
ARNT TACC3 PPI – disruptors of ARNT/TACC3 protein interaction, primary screen, biochemical, AlphaScreen, single concentration. actives 0.66% (n = 390,000). AID 623870, 2012. Transforming acidic coiled-coil-containing protein 3 (Homo sapiens), Q9Y6A5. AlphaScreen His-ARNT PAS-B/GST-TACC3 binding, luminescence; TACC3 fragment carries E629A point mutation. inhibition, % at 9.99 µM;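 active = mean inhibition of replicates at least 50% and at least half of replicates each reaching 50%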;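 note: 0% = complete ARNT plus TACC3 wells and 100% = ARNT alone without TACC3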
Cardio protect – cardioprotection against H2O2-induced cell death, primary screen, uHTS, H9c2 cells, ATPLite luminescence; protection from H2O2 cell death, % at 20 µM; H9c2 cardiomyocytes, H2O2 injury protection, 2 h; actives 0.63% (n = 360,000);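 active = compounds giving at least 50% protection of heart cells from peroxide-induced death in the single-dose screen, raw or plate-pattern-corrected value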;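 note: 0% = DMSO wells with peroxide and 100% = DMSO wells without peroxide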
N-glyco inh – increase of ERlucT glycosylation luciferase signal, primary screen, N-linked glycosylation inhibitor project, D54 ERlucT cells, luminescence, set 2; D54 ERlucT glycosylation luciferase reporter, 24 h; percent of 100 nM tunicamycin response; reporter increase, % at 12.5 µM; actives 0.23% (n = 360,000); AID 588692, 2011;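 active = mean luciferase reporter signal, scaled so untreated is 0 and the glycosylation-blocking control 100, at or above a set limit in every replicate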;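 note: luciferase carries N-glycosylation sites so blocking glycosylation raises the light; 0% = median of neutral control wells and 100% = median of 100 nM tunicamycin wells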
aDG glyco up – activators of alpha-DG glycosylation, primary screen, uHTS, Pro5-aDG cells, AlphaScreen | alpha-DG glycosylation AlphaScreen (IIH6); 0% Pro5, 100% B10-LARGE cell signal | activation, % at 10 µM | actives 0.22% (n = 360,000);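 active = activation of at least 8% versus controls, or a plate z-score of at least 8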;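 note: Pro5 are CHO cells carrying HIG-tagged alpha-DG that lacks glycosylation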
ARNT Alpha ctr-1 – AlphaScreen signal interference compounds, dose response, artefact control for ARNT-TACC3 interaction inhibitor project, biochemical, luminescence, cherry-pick | AC50, µM (top dose mostly 68 µM), for the others: at the highest dose activity change, negative = signal decrease | AID 651705, 2012 | His-ARNT PASB-GST AlphaScreen artifact counter-screen | actives 50% (n = 1,200) | shares compounds with ARNT TACC3 PPI;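 active = every separate test run was called active for a drop in luminescence, with AC50 within twice the top valid dose, actives reach about 71 µM in these data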
ARNT Alpha ctr-2 – AlphaScreen signal interference by compounds, dose response, artefact control for ARNT/TACC3 disruptor project, biochemical, dual-tagged ARNT, dry powder | AC50, µM | actives 70% (n = 45) | shares compounds with ARNT TACC3 PPI | Dual-tagged His-ARNT PASB-GST AlphaScreen artifact counter-screen;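 active = luminescence drop, with half-maximal potency fitted within twice the sample's top valid dose, cut at about 70 µM in these data; inactive = the rest, including signal moving the wrong way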
* hit, by the source's call; ? = inconclusive; · = no result shown; + = active, no number; [ ] = remark or other dose. Only some compounds are listed: those with a hit (about 1.7% of all), similar ones and a draw of the others.

SMILES | Vif inh | ARNT TACC3 PPI | Cardio protect | N-glyco inh | aDG glyco up | ARNT Alpha ctr-1 | others
COc1cccc(Cn2nc(C(=O)O)c3ccccc3c2=O)c1 | -1.6 | 25.3 | 64.0* | 4.3 | 0.0 | ·
COc1ccccc1C(=O)Nc1nc(-c2ccc(S(=O)(=O)N3CCOCC3)cc2)cs1 | -10.4 | 3.7 | 31.0 | -14.0 | -0.2 | ·
COc1ccc(NC(=O)N[C@@H]2CC[C@H](CCn3cc(-c4ccccn4)nn3)O[C@@H]2CO)cc1 | · | 62.8* | · | · | · | 50.5µM*
O=c1[nH]c(-c2ccccn2)nc2ccccc12 | -6.8 | 64.2* | -7.9 | 1.0 | 0.1 | -13.1%
CC1CCN(S(=O)(=O)c2ccc(C(=O)Nc3nnc(C4CC4)o3)cc2)CC1 | -2.6 | 42.7 | 28.4 | 3.5 | 0.1 | · | ARNT Alpha ctr-2=>136
O=[N+]([O-])c1ccc(Cl)cc1N/N=C/c1ccncc1 | 12.0 | -6.8 | -1.2 | 0.4 | -0.1 | ·
COc1ccc(C(CC(=O)Nc2ccc(C)cn2)N2Cc3ccccc3C2=O)cc1 (configuration not stated) | -5.6 | 34.6* | 4.8 | -1.1 | -0.2 | ·
CCO/C=C1\C(=O)N(c2ccccc2)C(=O)c2ccccc21 | · | 1.6 | 1.5 | 2.3 | -0.2 | ·
CC1(c2nnc(-c3ccc(Cl)cc3)o2)CC(c2ccncc2)=NO1 (configuration not stated) | 1.0 | -1.7 | -7.7 | -0.2 | -0.1 | ·
CCC(=O)N1[C@@H](CO)[C@@H]2c3ccccc3N(S(=O)(=O)c3ccc(F)cc3)C[C@@H]21 | · | -4.6 | · | · | · | ·
O=C(C[C@H]1C=C[C@@H](NC(=O)Nc2ccccc2)[C@@H](CO)O1)NCc1ccccn1 | · | 34.5* | · | · | · | -8.4%[42 µM]
Cc1nnc2sc(SCC(=O)N3CCC(C)CC3)nn2c1=O | 4.1 | 63.3* | 7.7 | 0.0 | 0.1 | ·
Cc1ccc(C)c(S(=O)(=O)N2CCN(Cc3ccc(O)c4ncccc34)CC2)c1 | 1.1 | 54.3* | 27.3 | -10.7 | -0.7 | 17.3µM*
CC(C)(C)NC(=O)CCN(/N=C/c1ccncc1)C1=NS(=O)(=O)c2ccccc21 | -2.1 | 63.0* | 8.5 | -0.8 | 0.1 | ·
c1ccc(C2=Nn3c(nnc3-c3ccccn3)SC2)cc1 | 1.3 | 60.9* | 8.5 | 0.0 | 0.1 | -9.0%
CCCNC(=O)Nc1ccc2c(c1)OC[C@@H](C)N(Cc1ccccn1)C[C@H](C)[C@@H](OC)CN(C)C2=O | · | 10.1 | · | · | · | ·
C[C@@H]1CN([C@@H](C)CO)S(=O)(=O)c2ccc(C3=CCCCC3)cc2O[C@H]1CN(C)Cc1ccccn1 | · | 6.6 | · | · | · | ·
Cc1ccc(S(=O)(=O)N(C)C[C@H]2OCCCC[C@H](C)Oc3ccc(NC(=O)CCC(F)(F)F)cc3C(=O)N([C@H](C)CO)C[C@@H]2C)cc1 | · | -5.4 | · | · | · | ·
Oc1ccc(CN2CCC(Cc3ccccc3)CC2)c2cccnc12 | · | · | · | · | · | 4.96µM*
C[C@@H]1CN([C@@H](C)CO)C(=O)c2cc(C#CCN(C)C)cnc2O[C@@H]1CN(C)C(=O)c1ccc2c(c1)OCO2 | · | -5.4 | · | · | · | ·
Cc1cccc(NC(=O)CSc2ccc(-c3ccccn3)nn2)c1C | -3.3 | 54.9* | 18.9 | 0.3 | 0.1 | 30.4µM* | ARNT Alpha ctr-2=22.8*
CCC1CCCCN1S(=O)(=O)c1ccc(NC(=O)CSc2ncccc2C(=O)O)cc1 (configuration not stated) | -11.4 | 44.4* | -0.5 | 1.0 | -0.2 | 13.7µM*
C/C=C/c1ccc([C@@H]2[C@@H](CO)N(C(=O)C3CC3)[C@H]2CN(CC)C(C)=O)cc1 | · | -2.4 | · | · | · | ·
O=C(C[C@H]1CC[C@H](NC(=O)C2CC2)[C@H](CO)O1)NCCCN1CCOCC1 | · | 4.2 | · | · | · | ·
C[C@H](CO)N1C[C@H](C)[C@@H](CN(C)Cc2ccc(Cl)c(Cl)c2)Oc2c(NC(=O)NC3CCCCC3)cccc2C1=O | · | 1.5 | · | · | · | ·
SMILES | Vif inh | ARNT TACC3 PPI | Cardio protect | N-glyco inh | aDG glyco up | ARNT Alpha ctr-1 | others
C(=N\Nc1ncnc2nc[nH]c12)/c1cccs1 | 13.2 | 50.9* | -5.3 | 3.8 | -0.1 | -13.5%
CO[C@H]1CN(C)C(=O)c2cc(NS(=O)(=O)CC(F)(F)F)ccc2OC[C@H](C)N(Cc2cccnc2)C[C@@H]1C | · | + | · | · | · | -4.9%[42 µM]
COc1cccc(/C=N/NC(=O)c2nc(-c3ccccc3)cc(-c3ccccc3)n2)c1 | -0.5 | -7.8 | 89.2* | 7.9 | -0.5 | ·
c1ccc(-c2nc3ccccc3[nH]2)nc1 | -6.0 | 58.8* | -5.0 | -4.9 | 0.2 | -16.3%
CC1=CC(C)(C)N(C(=O)C(C)N2C(=O)c3ccccc3C2=O)c2ccc(C)cc21 (configuration not stated) | ? | + | 9.8 | -2.9 | -0.1 | -21.8%
C[C@H](CO)N1C[C@H](C)[C@H](CN(C)S(=O)(=O)c2cccs2)Oc2c(NC(=O)c3ccncc3)cccc2C1=O | · | + | · | · | · | ·
C[C@@H]1CCCCO[C@H](CN(C)S(=O)(=O)c2cccs2)[C@H](C)CN([C@@H](C)CO)C(=O)c2cc(NS(=O)(=O)c3ccc(Cl)cc3)ccc2O1 | · | 0.0 | · | · | · | ·
O=C(N[C@H]1CC[C@H](CCn2cc(-c3ccccn3)nn2)O[C@@H]1CO)c1cccnc1 | · | 82.5* | · | · | · | 32.9µM*
CCCC(=O)NC(c1ccco1)c1cc(Cl)c2cccnc2c1O (configuration not stated) | -12.2 | 1.2 | 35.2 | 0.5 | 0.4 | ·
O=CNc1cc(-c2ccccc2)cn2c(-c3ccc(F)c(Cl)c3)cnc12 | -2.2 | · | 6.4 | 0.3 | 0.2 | ·
Oc1ccc(CNC2Cc3ccccc3C2)c2cccnc12 | · | · | · | · | · | 2.41µM*
COc1cc(CNCc2ccccn2)ccc1OCc1c(Cl)cccc1Cl | -10.5 | 56.4* | -5.0 | -5.2 | 2.2 | -35.8%
Cc1ccc(S(=O)(=O)N2CCOCC2)cc1C(=O)OCC(=O)c1c(N)n(C)c(=O)n(C)c1=O | 3.9 | 24.6 | 7.2 | -0.2 | -0.4 | ·
COc1cc(CNCc2ccccn2)ccc1OCc1ccc(Cl)cc1 | -0.2 | 52.7* | 3.9 | -2.3 | 0.2 | -30.0%
CC1=Nn2c(nnc2-c2ccccn2)SC1 | -0.8 | 44.1* | 1.7 | 1.7 | -0.2 | -14.8%
